Casp6 inh = blocks human caspase-6 cleavage activity; P55212; purified caspase-6, Z-VEID-R110 cleavage fluorescence; inhibition, % at 12.5 µM; 350,000 compounds, 0.53% hits;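 active means mean inhibition across replicates at least about 35%, with every replicate also reaching that limit, limit read from the data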;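 further: 0% = median of neutral control wells and 100% = no fluorescence left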
Target sequence (P55212 24-179 limits assumed): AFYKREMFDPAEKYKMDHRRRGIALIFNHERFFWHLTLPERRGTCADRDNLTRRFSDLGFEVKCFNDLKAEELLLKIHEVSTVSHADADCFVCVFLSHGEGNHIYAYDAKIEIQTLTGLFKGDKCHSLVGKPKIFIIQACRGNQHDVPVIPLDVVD
Target sequence (P55212 194-293 limits assumed): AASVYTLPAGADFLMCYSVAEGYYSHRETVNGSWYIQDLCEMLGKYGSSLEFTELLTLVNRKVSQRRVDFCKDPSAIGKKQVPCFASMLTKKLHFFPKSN
NSD2 inh = NSD2 (human) methyltransferase inhibition | NSD2 peptide methylation, AlphaScreen, 120 min | AID 743445 | 310,000 compounds, 0.54% hits | inhibition, % at 12.5 µM; in the data active means inhibition above about 50%
RAD52 anneal inh = inhibitors of human RAD52 DNA annealing | P43351 | recombinant RAD52 DNA annealing, FRET fluorescence | inhibition, % at 18.7 µM | 360,000 compounds, 0.46% hits | AID 651710;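 active means every replicate showing at least 50% inhibition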
AF4-AF9 inh = blocks AF4 peptide binding to human AF9; inhibition, % at 10 µM; AID 651704; 350,000 compounds, 0.47% hits; P42568; AlphaScreen, biotin-AF4 peptide binding to FLAG-AF9;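 active means every replicate reaching a set inhibition limit, whatever the replicate mean, cut at about 25% in these data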;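 further: 0% = plate neutral control median and 100% = total signal loss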
rRNA inh HTS = inhibitors of bacterial rRNA selective over humanized ribosomes; E. coli WT GFP vs humanized-ribosome RFP mutants, fluorescence, 24 h; active compounds read low; DMSO median 0, no signal -100; GFP signal change (wild-type ribosome), % (test concentration not listed); 350,000 compounds, 1.6% hits; AID 720706;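 active means significant combined selectivity score with lowered wild-type GFP, culture density cut under 30%, mutant RFP and density less affected; inactive means any of these conditions unmet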
AlphaScreen art = AlphaScreen assay artifact in NSD2 counter-screen. shares compounds with NSD2 inh. AlphaScreen artifact counterscreen, preloaded methylated H4 peptide. AC35, µM (doses to about 10 µM), for inactives: at the top dose activity change, negative = signal loss. 1,500 compounds, 9.4% hits; call rule not given here
Starred values were filed as active, the others as inactive; i = inactive; x = not tested or not shown. Most compounds without a hit are left out; they make up all but 2.5% or so of the library.

SMILES	Casp6 inh	NSD2 inh	RAD52 anneal inh	AF4-AF9 inh	rRNA inh HTS	AlphaScreen art
C[C@@H]1CCCCO[C@H](CN(C)Cc2ccc3c(c2)OCO3)[C@@H](C)CN([C@H](C)CO)C(=O)c2cc(NS(=O)(=O)c3ccccc3)ccc2O1	-2	x	12	-3	5	x
COc1ccc2c3c(n(C)c2c1)[C@@H](CO)N(C(=O)C1CCCCC1)CC31CN(C(=O)c2ccncc2)C1	x	x	x	x	-6	x
COc1cccc(CN2[C@@H]3CNC[C@H]2[C@H]3c2ccc(-c3ccccc3OC)cc2)c1	-3	x	-50	2	6	x
COc1ccc2nc(C)cc(SCC(=O)N/N=C/c3ccc(O)c(O)c3)c2c1	8	66*	-9	4	-23	-13%
C[C@@H]1CN([C@H](C)CO)C(=O)c2cc(NC(=O)Nc3ccc4c(c3)OCO4)ccc2O[C@@H]1CN(C)S(C)(=O)=O	2	x	4	-4	3	x
CCN1CCCC1CNC(=O)c1ccc2c(c1)N(Cc1cccc(Cl)c1)C(=O)c1ccccc1S2(=O)=O (centres undefined)	-3	58*	13	16	-2	-5%
Cc1cc(S(=O)(=O)NCc2cccnc2)ccc1F	-1	59*	1	0	12	-5%
Cc1nc(COC(=O)c2cc(O)c3ccccc3c2O)cs1	12	78*	-28	-5	-20	-2%
CCOC(=S)SCC(=O)Nc1nc(C)c(C)s1	0	51*	-23	-26	0	-2%
O=C(Nc1nccs1)c1ccc2nccnc2c1	x	125*	x	x	x	-2%
Fc1ccc(Oc2ncccn2)c(F)c1	-1	-2	-14	0	18	x
O=C(Nc1ccc(Br)cc1)c1ccc(-n2cnnn2)cc1	3	105*	9	-10	-1	-4%
Cc1cc(NC(=S)NC(=O)C2CCCC2)ccc1Br	x	-4	x	x	x	x
O=C(Nc1ccccc1Br)c1c(F)cccc1Cl	-4	-3	5	-5	5	x
O=C(O)c1cccc(S(=O)(=O)Nc2cccc3ccccc23)c1	6	-1	0	-6	-4	x
O=C1ON=C(c2ccccc2)/C1=C/c1ccc(O)cc1	8	63*	-15	-4	3	-3%
Cc1ccc(-c2cc(C(=O)N/N=C/c3ccccc3)n[nH]2)o1	-1	122*	-10	0	-13	-3%
N#Cc1c(SCC(=O)OCc2ccccc2)nsc1SCC(=O)OCc1ccccc1	-5	126*	-4	x	5	-4%
C[C@H]1CN([C@@H](C)CO)C(=O)c2cc(C#CC3CC3)cnc2O[C@@H]1CN(C)Cc1ccccn1	-1	x	1	1	1	x
O=C(CCc1ccccc1)NCCCN1CCOCC1	x	98*	x	x	x	0%
COc1nc(Nc2cccc(F)c2)nc(OC)n1	1	1	-5	-4	12	x
O=C(Nc1ccccc1C(=O)O)c1cncc(Br)c1	x	68*	x	x	x	-10%
O=C(CCC(=O)N1CCN(c2ccccc2F)CC1)N1CCN(c2ccc(F)cc2)CC1	0	2	-4	1	-17	x
COc1ccc(-c2cn[nH]c2N)cc1	x	63*	x	x	x	-3%
CCCN1[C@@H]2Cn3c(cccc3=O)[C@H]1[C@@H](C(=O)N[C@H](C)c1ccccc1)[C@@H]2CO	0	x	2	-4	0	x
CCC(C)NCCCCOc1ccc(Cl)cc1C (centres undefined)	x	60*	x	x	x	-5%
COc1ccccc1/C=N/Nc1cc(N(C)C)nc(N(C)C)n1	0	100*	-4	29*	-1	-3%
Oc1ccccc1/C=N/Nc1cc(N2CCCC2)nc(N2CCCC2)n1	x	54*	x	x	x	-14%
COC(=O)C[C@H]1CC[C@H]2[C@@H](COc3ccc(NS(C)(=O)=O)cc3C(=O)N2C)O1	0	x	-8	-4	3	x

Source: PubChem BioAssay
